Drawing on PubChem BioAssay AID493008 (The Scripps Research Institute Molecular Screening Center, 2010), this text covers activation for 5 compounds.

SMILES strings stand for the structures. Out of some 340,000 compounds screened, about 800 (0.24%) were called active.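 How the source made its calls: active means activation above the mean over all tested compounds plus 3 SD (cut at about 30% in these data); inactive means the rest.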 The full list was thinned out, with actives kept by preference.

The assay concerns the target Troponin I, cardiac muscle (Homo sapiens) + Troponin T, cardiac muscle (Homo sapiens) + Troponin C, slow skeletal and cardiac muscles (Homo sapiens) (UniProt P19429+P45379+P63316). Briefly: cardiac RTF calcium sensitivity activators, primary screen, biochemical, IANBD-TnC fluorescence, EC20 calcium (AID 493008).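 Further: rise in fluorescence read as greater calcium sensitivity of cardiac thin filaments.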 The note with it: IANBD-labeled TnC RTF fluorescence at EC20 calcium; at 7.2 µM; stronger effect = higher value.
For `O=C(N/N=C/c1c(O)n(Cc2ccccc2)c(=O)[nH]c1=O)c1ccccc1`, the activation is 0.31% (inactive).
For `CCCCC(=O)N/N=C/c1c(O)n(CC)c(=S)n(CC)c1=O`, the activation was 93.2% (active).
Take `CN1CCc2cc3c(cc2[C@H]1[C@@H]1OC(=O)c2c1ccc1c2OCO1)OCO3`: the activation was 0.04% (inactive).
For `COc1ccccc1N=C1SCCCN1C`, the activation is -2.56% (inactive).
Turning to `Cn1c(O)c(C=NCCCC(=O)O)c(=O)n(C)c1=O`, the activation is 2.93% (inactive).
